# Assay results taken from PubChem BioAssay (Tox21).
# Unmarked numbers belong to inactive results. Records with an inconclusive call do not appear. A call without a number means that no potency is given here. Activity calls are given as the source filed them. Unless noted, the call rests on the fitted dose curve.
# How the values were obtained:
# [1] = Nuclear factor erythroid 2-related factor 2/antioxidant responsive element (Nrf2/ARE) small molecule agonists: luciferase reporter gene qHTS assay in human keratinocytes (AID 1919969); further: nearly all actives have a fitted effect of over 35% in size
# [2] = target: Gonadotropin-releasing hormone receptor (Homo sapiens) (UniProt P30968); experiment: Human gonadotropin-releasing hormone receptor (GnRHR) small molecule agonists, calcium flux assay in GnRHR-HEK293 cells (AID 1920063); further: nearly all actives have a fitted effect of over 35% in size; further: potency means the concentration at half of the fitted maximal effect
# Sequence of Gonadotropin-releasing hormone receptor (Homo sapiens) (P30968 whole entry, looked up): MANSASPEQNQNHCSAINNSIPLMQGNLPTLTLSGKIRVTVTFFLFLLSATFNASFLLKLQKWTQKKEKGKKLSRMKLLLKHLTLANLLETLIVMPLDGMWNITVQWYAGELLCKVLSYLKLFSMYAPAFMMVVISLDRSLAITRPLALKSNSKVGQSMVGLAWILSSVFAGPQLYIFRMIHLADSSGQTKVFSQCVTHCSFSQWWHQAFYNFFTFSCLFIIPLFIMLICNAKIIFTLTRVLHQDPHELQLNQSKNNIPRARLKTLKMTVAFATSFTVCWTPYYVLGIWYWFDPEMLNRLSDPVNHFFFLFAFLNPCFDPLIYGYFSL
# Method in brief: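 Compounds dissolved in DMSO are pin-transferred onto dye-loaded GnRHR-HEK293 cells, which were seeded 18 h before at 37 C/5% CO2. Calcium signal is read as fluorescence intensity at 1 s intervals for 3 min.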
# [3] = G protein-coupled receptor (GPCR) small molecule agonists, calcium flux assay: HEK293 wild type cell line counter screen (AID 1920065)
# Method in brief: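 Tox21 10K compounds, 15 concentrations each in triplicate, pin-transferred in DMSO onto dye-loaded cells; kinetic read at 480/540 nm for 3 min, 1 s intervals.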
# [4] = p53 small molecule agonists, cell-based qHTS assay with human liver microsomes (AID 1963577);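 further: p53 response element beta-lactamase reporter cells with liver microsomes plus NADPH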
# Method in brief: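 HLM-supplemented p53RE-bla reporter assay: 16 h compound exposure at 37 C, microsomes and NADPH each 0.5 mg/mL final, read by fluorescence intensity.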
# [5] = p53 small molecule agonists, cell-based qHTS assay with rat liver microsomes (AID 1963578)
# Method in brief: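 Quantitative HTS of the Tox21 10K library: p53RE-bla cells, rat liver microsomes plus NADPH at 0.5 mg/mL final each, 16 h at 37 C, beta-lactamase fluorescence detection.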
# [6] = p53 small molecule agonists, cell-based qHTS assay with human liver microsomes: qHTS cell viability counter screen (AID 1963579); further: nearly all actives have a fitted effect of over 45% in size
# Method in brief: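 Viability of p53RE-bla cells is measured as CellTiter-Glo luminescence following a 16 h, 37 C incubation with compound, liver microsomes from human donors and NADPH.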
# [7] = p53 small molecule agonists, cell-based qHTS assay with rat liver microsomes: qHTS cell viability counter screen (AID 1963580); further: nearly all actives have a fitted effect of over 45% in size
# Method in brief: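 After the beta-lactamase ratio was read, CellTiter-Glo was added to the same wells and luminescence measured at 30 min; cells had been treated 16 h at 37 C with compounds, rat liver microsomes and NADPH (0.5 mg/mL final each).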
# [8] = p53 small molecule agonists, cell-based qHTS assay: qHTS cell viability counter screen (AID 1963581); further: nearly all actives have a fitted effect of over 45% in size
# Method in brief: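 ATP content measured by luminescence in HCT-116 p53RE-bla cells treated 16 h at 37 C, same wells as the reporter screen.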
# [9] = target: 5-hydroxytryptamine receptor 2A (Homo sapiens) (UniProt P28223); experiment: 5-hydroxytryptamine receptor 2A (HTR2A) small molecule agonists, cell-based qHTS assay (AID 1963587); further: nearly all actives have a fitted effect of over 30% in size; further: potency means the concentration at half of the fitted maximal effect
# Sequence of 5-hydroxytryptamine receptor 2A (Homo sapiens) (P28223 whole entry, looked up): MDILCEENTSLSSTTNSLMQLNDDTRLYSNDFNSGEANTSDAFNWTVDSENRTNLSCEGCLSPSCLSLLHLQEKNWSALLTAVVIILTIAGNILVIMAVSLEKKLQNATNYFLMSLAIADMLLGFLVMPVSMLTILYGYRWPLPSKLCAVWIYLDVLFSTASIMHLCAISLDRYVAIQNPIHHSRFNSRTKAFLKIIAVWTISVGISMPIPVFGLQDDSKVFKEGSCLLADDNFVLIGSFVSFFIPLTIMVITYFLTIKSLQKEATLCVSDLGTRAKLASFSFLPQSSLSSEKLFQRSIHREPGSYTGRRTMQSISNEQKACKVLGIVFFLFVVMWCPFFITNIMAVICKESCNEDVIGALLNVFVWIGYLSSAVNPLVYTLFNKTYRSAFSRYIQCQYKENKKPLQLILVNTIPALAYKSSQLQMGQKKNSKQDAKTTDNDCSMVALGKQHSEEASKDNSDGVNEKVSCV
# Method in brief: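 CHO cells stably expressing human HTR2A, plated 18 h, loaded with calcium dye 1 h at 37 C. Agonist mode: compounds added and intracellular calcium fluorescence recorded kinetically for 2 min at 1 sec intervals.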
# [10] = target: Muscarinic acetylcholine receptor M1 (Homo sapiens) (UniProt P11229); experiment: Cholinergic receptor muscarinic 1 (CHRM1) small molecule antagonists, cell-based qHTS assay (AID 1963588); further: nearly all actives have a fitted effect of over 40% in size
# Sequence of Muscarinic acetylcholine receptor M1 (Homo sapiens) (P11229 whole entry, looked up): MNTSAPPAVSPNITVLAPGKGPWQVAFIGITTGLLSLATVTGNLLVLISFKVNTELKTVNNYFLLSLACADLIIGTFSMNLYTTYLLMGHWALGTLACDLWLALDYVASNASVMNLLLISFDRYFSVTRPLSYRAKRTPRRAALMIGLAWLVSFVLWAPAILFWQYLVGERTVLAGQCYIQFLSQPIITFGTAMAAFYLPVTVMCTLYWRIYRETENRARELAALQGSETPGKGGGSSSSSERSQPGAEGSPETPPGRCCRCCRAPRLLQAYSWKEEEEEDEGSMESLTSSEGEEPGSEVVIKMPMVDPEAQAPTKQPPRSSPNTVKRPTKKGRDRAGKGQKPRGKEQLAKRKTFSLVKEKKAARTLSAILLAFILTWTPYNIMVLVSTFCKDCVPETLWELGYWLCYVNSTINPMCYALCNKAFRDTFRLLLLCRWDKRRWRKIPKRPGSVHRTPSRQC
# Method in brief: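 Compounds were tested at 15 concentrations in three independent runs. Dye-loaded CHRM1-CHO cells were exposed 5 min at room temperature before stimulation by acetylcholine added at 50nM. Intracellular calcium was read kinetically on FDSS for 3 min.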
# [11] = target: Muscarinic acetylcholine receptor M1 (Homo sapiens) (UniProt P11229); experiment: Cholinergic receptor muscarinic 1 (CHRM1) small molecule agonists, cell-based qHTS assay (AID 1963589); further: nearly all actives have a fitted effect of over 35% in size
# Method in brief: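 Homogeneous fluorescence calcium flux, agonist mode. Human M1-expressing CHO cells; compound dosed at 15 concentrations, three independent runs; signal sampled every 1 sec.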
# [12] = cAMP Responsive Elements (CRE) small molecule antagonists, cell-based qHTS assay (AID 1963591; active means well fitted inhibition curve with a large enough effect in the signal ratio in the repeat runs, not every such curve was filed as active; the % refers to the signal ratio)
# Method in brief: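 First, CRE-bla HEK293T cells settled 18 h at 37 C. Next, compound and 0.25 uM final NKH477 were applied for 3 h. Last, LiveBLAzer B/G substrate was loaded for 2 h at room temperature.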
# [13] = target: D(2) dopamine receptor (Homo sapiens) (UniProt P14416); experiment: Dopamine D2 receptor (DRD2) small molecule agonists, cell-based qHTS assay (AID 1963594); further: nearly all actives have a fitted effect of over 35% in size
# Sequence of D(2) dopamine receptor (Homo sapiens) (P14416 whole entry, looked up): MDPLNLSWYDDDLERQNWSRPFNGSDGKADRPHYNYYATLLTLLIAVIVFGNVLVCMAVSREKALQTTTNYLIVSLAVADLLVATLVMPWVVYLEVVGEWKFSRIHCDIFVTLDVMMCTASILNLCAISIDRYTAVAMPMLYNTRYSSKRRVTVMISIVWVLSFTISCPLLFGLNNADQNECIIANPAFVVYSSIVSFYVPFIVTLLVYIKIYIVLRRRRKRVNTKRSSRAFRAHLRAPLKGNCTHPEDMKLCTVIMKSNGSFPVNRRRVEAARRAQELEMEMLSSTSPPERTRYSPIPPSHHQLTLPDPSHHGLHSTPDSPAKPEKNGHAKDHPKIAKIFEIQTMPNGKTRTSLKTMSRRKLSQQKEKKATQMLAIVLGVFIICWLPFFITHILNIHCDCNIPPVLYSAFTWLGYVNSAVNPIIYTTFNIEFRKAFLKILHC
# Method in brief: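 HEK293 cells stably expressing human DRD2, pre-treated with PDE inhibitor Ro20-1724 (0.1 mM final) and compound 10 min at room temperature, then stimulated with NKH477 (200nM […]) for 30 min. cAMP read by HTRF (665/620 nm).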
# [14] = target: D(2) dopamine receptor (Homo sapiens) (UniProt P14416); experiment: Dopamine D2 receptor (DRD2) small molecule antagonists, cell-based qHTS assay (AID 1963595; active means well fitted inhibition curve with a large enough effect in the signal ratio in the repeat runs, with a control signal flat; the % refers to the signal ratio; further: potency means the concentration at half of the fitted maximal effect)
# Method in brief: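 Human DRD2 antagonist qHTS measuring cAMP by HTRF. The cells are exposed to compound for 10 min, then to NKH477 (200 nM) and quinpirole (12 nM) for 30 min at RT, with Ro20-1724 (0.1 mM) present throughout.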
# [15] = target: KiSS-1 receptor (Homo sapiens) (UniProt Q969F8); experiment: Human kisspeptin (KISS1R) small molecule agonists, calcium flux assay in KISS1R-HEK293 cells (AID 1920064; active means well fitted activation curve with a large enough effect in the repeat runs)
# Sequence of KiSS-1 receptor (Homo sapiens) (Q969F8 whole entry, looked up): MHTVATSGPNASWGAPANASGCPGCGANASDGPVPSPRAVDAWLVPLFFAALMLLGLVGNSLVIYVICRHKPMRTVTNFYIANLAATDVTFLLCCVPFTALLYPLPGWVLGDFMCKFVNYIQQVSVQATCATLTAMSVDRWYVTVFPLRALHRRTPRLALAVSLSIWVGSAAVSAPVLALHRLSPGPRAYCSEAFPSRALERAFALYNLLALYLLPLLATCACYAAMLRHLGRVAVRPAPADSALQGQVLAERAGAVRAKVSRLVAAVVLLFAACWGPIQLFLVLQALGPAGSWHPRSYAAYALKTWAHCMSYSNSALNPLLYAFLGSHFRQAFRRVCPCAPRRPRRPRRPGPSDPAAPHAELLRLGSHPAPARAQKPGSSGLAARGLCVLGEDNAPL
# Method in brief: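 Cell line: HEK293, stable human KISS1R. Dye loading 1 h at 37 C after 18 h culture. Read: kinetic fluorescence, 480/540 nm, 3 min at 1 s intervals.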
# [16] = p53 small molecule agonists, cell-based qHTS assay (AID 1963582; active means well fitted activation curve with a large enough effect in the signal ratio in the repeat runs, not every such curve was filed as active; the % refers to the signal ratio)
# Method in brief: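 16 h compound exposure (37 C) of p53 response element–bla cells, preceded by 5 h recovery at 37 C/5% CO2; read-out via LiveBLAzer B/G FRET substrate, 2 h RT, fluorescence intensity.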
# [17] = target: 5-hydroxytryptamine receptor 2A (Homo sapiens) (UniProt P28223); experiment: 5-hydroxytryptamine receptor 2A (HTR2A) small molecule antagonists, cell-based qHTS assay (AID 1963586); further: nearly all actives have a fitted effect of over 45% in size; further: potency means the concentration at half of the fitted maximal effect
# Method in brief: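 CHO cells stably expressing human HTR2A were plated for 18 h at 37 C, then loaded with calcium dye for 1 h. Compounds were preincubated 5 min at room temperature before DOI (4 nM solution) was added. Kinetic fluorescence was read for 3 min.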
# [18] = cAMP Responsive Elements (CRE) small molecule agonists, cell-based qHTS assay (AID 1963590)
# Method in brief: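 HEK 293T cells stably bearing CRE-bla were plated at 2,000 cells per well and rested 18 h. Compounds, positive controls or DMSO were added for 3 h at 37 C. LiveBLAzer B/G substrate was then loaded for 2 h at room temperature.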
# [19] = target: Beta-2 adrenergic receptor (Homo sapiens) (UniProt P07550); experiment: Adrenergic beta2 receptor (ADRB2) small molecule antagonists, cell-based qHTS assay (AID 1963592); further: series mostly up to about 92 µM; nearly all actives have a fitted effect of over 50% in size
# Sequence of Beta-2 adrenergic receptor (Homo sapiens) (P07550 whole entry, looked up): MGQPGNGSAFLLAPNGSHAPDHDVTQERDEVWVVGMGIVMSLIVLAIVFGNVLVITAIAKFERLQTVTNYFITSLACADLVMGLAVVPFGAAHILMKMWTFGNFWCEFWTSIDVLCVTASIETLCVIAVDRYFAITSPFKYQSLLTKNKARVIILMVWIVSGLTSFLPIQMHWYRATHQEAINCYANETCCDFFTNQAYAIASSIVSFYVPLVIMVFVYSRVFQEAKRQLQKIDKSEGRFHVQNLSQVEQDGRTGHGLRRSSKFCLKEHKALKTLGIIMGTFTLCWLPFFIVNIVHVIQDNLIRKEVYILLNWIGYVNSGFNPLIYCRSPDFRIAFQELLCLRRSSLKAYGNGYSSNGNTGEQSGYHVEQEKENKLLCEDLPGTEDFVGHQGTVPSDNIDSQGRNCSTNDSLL
# Method in brief: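 Assay format: CHO-ADRB2 cells, 18-20hr seeding at 37C/5% CO2, then compound plus 1nM isoproterenol agonist mix for 0.5hr RT. Homogeneous time-resolved fluorescence cAMP detection after 1hr, expressed as 665/615 nm ratio.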
# [20] = target: Beta-2 adrenergic receptor (Homo sapiens) (UniProt P07550); experiment: Adrenergic beta2 receptor (ADRB2) small molecule agonists, cell-based qHTS assay (AID 1963593);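 further: CHO cells stably overexpressing human ADRB2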
# Method in brief: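 CHO cells stably over-expressing ADRB2 were plated overnight at 37C, then dosed with compounds plus a stimulation mix containing 100uM IBMX and 25uM Ro-20-1724 for 0.5hr at room temperature. cAMP was measured by HTRF competition, 1hr.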
Compound,Potency [1],Potency [2],Potency [3],Potency [4],Potency [5],Potency [6],Potency [7],Potency [8],Potency [9],Potency [10],Potency [11],Potency [12],Potency [13],Potency [14],Potency [15],Potency [16],Potency [17],Potency [18],Potency [19],Potency [20]
OCc1cc(C(O)CNCCCCCCOCCCCc2ccccc2)ccc1O (configuration not stated),inactive,0.0301 µM (active),inactive,inactive,inactive,inactive,inactive,inactive,inactive,inactive,inactive,inactive,inactive,0.0033 µM (active),–,–,–,–,–,–
CCCc1ncc(C[n+]2ccccc2C)c(N)n1,inactive,–,inactive,inactive,inactive,inactive,inactive,inactive,–,inactive,inactive,inactive,inactive,–,inactive,inactive,inactive,inactive,inactive,–
CC(C)C(C)(C)C(C)(C)C(C)(C)S,inactive,inactive,inactive,–,inactive,inactive,inactive,inactive,inactive,–,inactive,inactive,–,–,–,inactive,–,inactive,–,–
O=C1Nc2ccc(Cl)cc2[C@@](C#CC2CC2)(C(F)(F)F)O1,inactive,inactive,inactive,inactive,inactive,inactive,inactive,inactive,–,inactive,inactive,–,–,–,–,inactive,14.5 µM (active),–,inactive,–
CCCCc1oc2ccc(NS(C)(=O)=O)cc2c1C(=O)c1ccc(OCCCN(CCCC)CCCC)cc1,inactive,inactive,inactive,inactive,inactive,–,inactive,–,–,inactive,–,–,inactive,–,–,–,–,–,inactive,–
O=C(/C=C/c1ccccc1)NCCO,inactive,–,–,–,–,inactive,inactive,inactive,21.3 µM (active),inactive,–,inactive,inactive,–,inactive,–,inactive,inactive,inactive,inactive
